In the supplement of paper PMC8728848:
About 410 targets per protein were measured; listed, in parts, are those with the strongest signals and a random draw of the rest.

Key:
Assay in all cases: glycan array binding signal (z-score within array); higher = stronger binding
Conditions in all cases: glycan notation: IUPAC condensed, linker removed
[1] = target: GlcNAc(b1-3)Gal(b1-4)GlcNAc(b1-3)Gal(b1-4)GlcNAc
How it was run: (§1)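 From the Consortium for Functional Glycomics database, 3228 arrays were curated, keeping only those whose protein sequence was available. Binding is given as a within-array Z-score averaged across arrays sharing a protein sequence and across linkers. Negative Z-scores can be read as non-binding.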

[2] = target: GlcNAc(b1-3)Gal(b1-4)GlcNAc(b1-3)Gal(b1-4)GlcNAc(b1-2)Man(a1-3)[GlcNAc(b1-3)Gal(b1-4)GlcNAc(b1-3)Gal(b1-4)GlcNAc(b1-2)Man(a1-6)]Man(b1-4)GlcNAc(b1-4)[Fuc(a1-6)]GlcNAc
How it was run: as §1

[3] = target: GlcNAc(b1-3)Gal(b1-4)GlcNAc(b1-3)Gal(b1-4)GlcNAc(b1-3)Gal(b1-4)GlcNAc(b1-3)Gal(b1-4)GlcNAc(b1-2)Man(a1-3)[GlcNAc(b1-3)Gal(b1-4)GlcNAc(b1-3)Gal(b1-4)GlcNAc(b1-3)Gal(b1-4)GlcNAc(b1-3)Gal(b1-4)GlcNAc(b1-2)Man(a1-6)]Man(b1-4)GlcNAc(b1-4)[Fuc(a1-6)]GlcNAc
How it was run: as §1

[4] = target: GlcNAc(b1-3)Gal(b1-4)GlcNAc(b1-3)Gal(b1-4)GlcNAc(b1-3)Gal(b1-4)GlcNAc(b1-3)Gal(b1-4)GlcNAc(b1-2)[GlcNAc(b1-3)Gal(b1-4)GlcNAc(b1-3)Gal(b1-4)GlcNAc(b1-3)Gal(b1-4)GlcNAc(b1-3)Gal(b1-4)GlcNAc(b1-6)]Man(a1-6)[GlcNAc(b1-3)Gal(b1-4)GlcNAc(b1-3)Gal(b1-4)GlcNAc(b1-3)Gal(b1-4)GlcNAc(b1-3)Gal(b1-4)GlcNAc(b1-2)Man(a1-3)]Man(b1-4)GlcNAc(b1-4)[Fuc(a1-6)]GlcNAc
How it was run: as §1

[5] = target: GlcNAc(b1-3)Gal(b1-4)GlcNAc(b1-3)Gal(b1-4)GlcNAc(b1-3)GalNAc
How it was run: as §1

[6] = target: GlcNAc(b1-3)Gal(b1-4)GlcNAc(b1-6)[Gal(b1-3)]GalNAc
How it was run: as §1

GlcNAc(b1-3)Man = target: GlcNAc(b1-3)Man
How it was run: as §1

[7] = target: GlcNAc(b1-4)GlcNAc(b1-4)GlcNAc(b1-4)GlcNAc(b1-4)GlcNAc
How it was run: as §1

[8] = target: Man(a1-2)Man(a1-6)[Man(a1-3)]Man(a1-6)[Man(a1-2)Man(a1-2)Man(a1-3)]Man(b1-4)GlcNAc(b1-4)GlcNAc
How it was run: as §1

MurNAc(b1-4)GlcNAc = target: MurNAc(b1-4)GlcNAc
How it was run: as §1

[9] = target: Neu5Ac(a2-3)Gal(b1-3)GalNAc(b1-4)[Neu5Ac(a2-8)Neu5Ac(a2-3)]Gal(b1-4)Glc
How it was run: as §1

[10] = target: Neu5Ac(a2-3)Gal(b1-3)GlcNAc(b1-2)Man(a1-3)[Neu5Ac(a2-3)Gal(b1-3)GlcNAc(b1-2)Man(a1-6)]Man(b1-4)GlcNAc(b1-4)GlcNAc
How it was run: as §1

[11] = target: Neu5Ac(a2-3)Gal(b1-3)GlcNAc(b1-6)GalNAc
How it was run: as §1

[12] = target: Neu5Ac(a2-3)Gal(b1-4)GlcNAc(b1-3)Gal(b1-3)GlcNAc
How it was run: as §1

[13] = target: Neu5Ac(a2-3)Gal(b1-4)[Fuc(a1-3)]GlcNAc(b1-3)GalNAc
How it was run: as §1

[14] = target: Neu5Ac(a2-3)[GalNAc(b1-4)]Gal(b1-4)Glc
How it was run: as §1

[15] = target: Neu5Ac(a2-6)Gal(b1-4)GlcNAc(b1-2)Man(a1-3)[Gal(b1-4)GlcNAc(b1-2)Man(a1-6)]Man(b1-4)GlcNAc(b1-4)GlcNAc
How it was run: as §1

[16] = target: Neu5Ac(a2-6)Gal(b1-4)GlcNAc(b1-2)Man(a1-3)[Neu5Ac(a2-6)Gal(b1-4)GlcNAc(b1-2)Man(a1-6)]Man(b1-4)GlcNAc(b1-4)[Fuc(a1-6)]GlcNAc
How it was run: as §1

[17] = target: Neu5Ac(a2-6)Gal(b1-4)GlcNAc(b1-2)Man(a1-6)Man(b1-4)GlcNAc(b1-4)GlcNAc
How it was run: as §1

[18] = target: Neu5Ac(a2-6)Gal(b1-4)GlcNAc(b1-3)Gal(b1-3)GlcNAc
How it was run: as §1

[19] = target: Neu5Ac(a2-6)Gal(b1-4)GlcNAc(b1-3)Gal(b1-4)GlcNAc(b1-3)Gal(b1-4)GlcNAc(b1-2)Man(a1-3)[Neu5Ac(a2-6)Gal(b1-4)GlcNAc(b1-3)Gal(b1-4)GlcNAc(b1-3)Gal(b1-4)GlcNAc(b1-2)Man(a1-6)]GalNAc
How it was run: as §1

[20] = target: Neu5Ac(a2-6)Gal(b1-4)GlcNAc(b1-3)Gal(b1-4)GlcNAc(b1-3)GalNAc
How it was run: as §1

[21] = target: Neu5Ac(a2-6)Gal(b1-4)GlcNAc(b1-3)Gal(b1-4)GlcNAc(b1-3)[Neu5Ac(a2-6)Gal(b1-4)GlcNAc(b1-3)Gal(b1-4)GlcNAc(b1-6)]GalNAc
How it was run: as §1

[22] = target: Neu5Ac(a2-8)Neu5Ac(a2-3)Gal(b1-3)GalNAc(b1-4)[Neu5Ac(a2-8)Neu5Ac(a2-3)]Gal(b1-4)Glc
How it was run: as §1

[23] = target: Neu5Ac(a2-8)Neu5Ac(a2-3)[Gal(b1-3)GalNAc(b1-4)]Gal(b1-4)Glc
How it was run: as §1

[24] = target: Neu5Ac9Ac(a2-6)Gal(b1-4)GlcNAc
How it was run: as §1

[25] = target: Neu5Gc(a2-6)Gal(b1-4)GlcNAc
How it was run: as §1

[26] = target: Neu5Gc(a2-8)Neu5Ac(a2-3)Gal(b1-4)GlcNAc
How it was run: as §1

B1: LlpA (Arthrobacter sp) (protein)
chain: MGSSHHHHHHSSGLVPRGSHMTLHPETALRPGAAATSPNSRYRLLYQTDGNLVLYGPDGPLWDSGTNGHGAGACIMQADGNLVLYGPNDEYVWDTETDNNPGSRLVIQDDGNAVIYRPDGSPLWATETCQPPGSADSHVLQSGSTLTPTHGIRSANGLYGLLYQTDGNLVFYGPDGPLWDSGTNGRGAGACIMQPDGNLVLYGPHDEYVWDTETDNNPGSRLVIQDDGNAVIYRPDGNPTWVTGTH
[1]
  glycan array binding signal (z-score): -0.689
[2]
  glycan array binding signal (z-score): 2.11
[3]
  glycan array binding signal (z-score): 2.07
[4]
  glycan array binding signal (z-score): 1.82
[5]
  glycan array binding signal (z-score): 0.18
[6]
  glycan array binding signal (z-score): -0.319
GlcNAc(b1-3)Man
  glycan array binding signal (z-score): 1.02
[7]
  glycan array binding signal (z-score): 0.068
[8]
  glycan array binding signal (z-score): 0.31
MurNAc(b1-4)GlcNAc
  glycan array binding signal (z-score): -0.798
[9]
  glycan array binding signal (z-score): -0.752
[10]
  glycan array binding signal (z-score): -0.65
[11]
  glycan array binding signal (z-score): 0.849
[12]
  glycan array binding signal (z-score): 0.273
[13]
  glycan array binding signal (z-score): 1.8
[14]
  glycan array binding signal (z-score): 0.446
[15]
  glycan array binding signal (z-score): -0.376
[16]
  glycan array binding signal (z-score): 2.31
[17]
  glycan array binding signal (z-score): 0.4
[18]
  glycan array binding signal (z-score): -0.33
[19]
  glycan array binding signal (z-score): 2.47
[20]
  glycan array binding signal (z-score): 0.214
[21]
  glycan array binding signal (z-score): 0.568
[22]
  glycan array binding signal (z-score): 1.98
[23]
  glycan array binding signal (z-score): 0.321
[24]
  glycan array binding signal (z-score): 0.62
[25]
  glycan array binding signal (z-score): -0.005
[26]
  glycan array binding signal (z-score): -0.504
